Measured values taken from PubChem BioAssay (NCATS).
Inconclusive results are not listed. Calls of active or inactive are those of the source. Calls come from the whole dose curve; as a rule, active = well fitted inhibition curve with a large enough effect; inconclusive = small, poorly fitted or top-dose-only effect; inactive = flat fitted curve, though single readings scatter.

Tested on: Zika virus NS2B-NS3 protease
Test: Primary screen GU AMC qHTS for Zika virus inhibitors (AID 1347154);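 note: 0% = no-inhibitor control and -100% = no-enzyme control; nearly all actives have a fitted effect of over 70% in size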
Conditions: Zika NS2B-NS3 unlinked protease, AMC fluorogenic substrate; series mostly up to 54.1 µM; activity change, negative = inhibition: at the top concentration
Method in brief: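 Unlinked Zika NS2B hydrophilic domain–NS3 protease complex at 25 nM in 10 mM Tris-HCl pH 8.0, 0.01% Tween 20, with an AMC peptide substrate. Fluorescence change (340/450 nm) over 15 min at room temperature, normalized to controls, fitted to 4-parameter Hill.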

SMILES | activity change, negative = inhibition | Potency
O=C(NCC(O)CO)c1c(I)c(C(=O)NCC(O)CO)c(I)c(N(CCO)C(=O)CO)c1I (configuration not stated) | -0.492% (inactive) | –
CN1CCN(C(=O)C2CCCCC2)CC1 | -5.2% (inactive) | –
Nc1ccncc1N | -1% (inactive) | –
CCN1CC(CCN2CCOCC2)C(c2ccccc2)(c2ccccc2)C1=O (configuration not stated) | 5.32% (inactive) | –
CC(CN(C)C)C(C)(O)Cc1ccc(Cl)cc1 (configuration not stated) | -7.44% (inactive) | –
OCCN1C[C@H](O)[C@@H](O)[C@H](O)[C@H]1CO | 0.804% (inactive) | –
NC(N)=NCCN1CCCCCCC1 | -2.2% [at 0.59 µM] (inactive) | –
O=C(/C=C/c1ccccc1)OCc1ccccc1 | -8.06% (inactive) | –
O=C1CC[C@@H](C(=O)O)N1 | 1.35% (inactive) | –
O=C(O)/C=C/c1ccc(Cn2ccnc2)cc1 | 2.41% (inactive) | –
O=C(Cn1ccnc1[N+](=O)[O-])NCCO | -2.36% (inactive) | –
O=C(O)c1cc(=O)c2ccccc2o1 | -1.26% (inactive) | –
CN1CCCN=C1COC(=O)C(O)(c1ccccc1)C1CCCCC1 (configuration not stated) | -4.75% (inactive) | –
NS(=O)(=O)c1ccc(C(=O)O)cc1 | 3.94% (inactive) | –
CCCNC(C)(C)COC(=O)c1ccccc1 | -1.13% (inactive) | –
CC(C)C[C@@H](N)C(=O)O | -2.56% [at 25.8 µM] (inactive) | –
CCOc1ccccc1O[C@H](c1ccccc1)[C@H]1CNCCO1 | – | inactive
CC(=O)Nc1ccc(C(=O)O)cc1 | 1.39% (inactive) | –
CCOC(=O)OC(C)OC(=O)[C@@H]1N2C(=O)[C@@H](NC(=O)[C@H](N)c3ccccc3)[C@H]2SC1(C)C (some centres not stated) | 0.203% (inactive) | –

SMILES | activity change, negative = inhibition | Potency
C/C(=C(\CCO)SS/C(CCO)=C(\C)N(C=O)Cc1cnc(C)nc1N)N(C=O)Cc1cnc(C)nc1N | 2.62% (inactive) | –
CC(=O)NS(=O)(=O)c1ccc(N)cc1 | 1.6% (inactive) | –
COc1ccccc1OCC(O)CO (configuration not stated) | -1.33% (inactive) | –
C=CCN1C[C@H](C(=O)N(CCCN(C)C)C(=O)NCC)C[C@@H]2c3cccc4[nH]cc(c34)C[C@H]21 | – | inactive
O=c1[nH]cnc2nc[nH]c12 | -4.47% (inactive) | –
Cc1cc(=O)[nH]c(=S)[nH]1 | -4.74% (inactive) | –
CC[C@]12CCCN3CCc4c(n(c5ccccc45)[C@@](O)(C(=O)OC)C1)[C@@H]32 | 3.44% (inactive) | –
COc1nccnc1NS(=O)(=O)c1ccc(N)cc1 | 3.5% (inactive) | –
CCS(=O)(=O)CCn1c([N+](=O)[O-])cnc1C | -3.48% (inactive) | –
Cc1cccc(Nc2ccccc2C(=O)O)c1C | -2.51% (inactive) | –
CCCCCCCCCCCCCCCCN | -3% (inactive) | –
Cn1c(=O)c2c(ncn2CCO)n(C)c1=O | -0.325% (inactive) | –
CC(C)(C)NCC(O)COc1cccc2c1CCC(=O)N2 (configuration not stated) | -0.679% (inactive) | –
C=CCOc1ccccc1OCC(O)CNC(C)C (configuration not stated) | -2.79% (inactive) | –
CCCCC1(COC(=O)CCC(=O)O)C(=O)N(c2ccccc2)N(c2ccccc2)C1=O | 2.93% (inactive) | –
CN(C(=O)c1c(O)c2ccccc2n(C)c1=O)c1ccccc1 | – | inactive
CCc1cccc(CC)c1NC(=O)CN(CC(=O)O)CC(=O)O | 2.38% (inactive) | –
NC(=O)CCCCC1CCSS1 (configuration not stated) | -0.541% (inactive) | –
